This is a sample that favours compounds with a hit; in the whole collection about 4.7% have one here.
TRHR enhancer = TRH receptor (human) allosteric enhancement. P34981. TRHR cells, fluo-8 calcium fluorescence, EC20 TRH enhancement. enhancement, % at 2 µM. 360,000 tested, 0.66% active; in the data active = enhancement above about 30%; also: 0% is about no effect
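Enhancer read-out: after compound pinning and an initial kinetic agonist-mode read, an EC20 of TRH (10 nM final) was injected and fluo-8 calcium signal (Ex 480/Em 530) followed at 1 s/cycle for 100 cycles in TRHR-expressing cells.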
D1 ag = agonists of human D1 dopamine receptor; AID 504660; HEK293 T-REx D1 cells, calcium flux, agonist mode; activation, % at 2 µM; 360,000 tested, 1% active; P21728; also: 0% is about no effect
Target sequence (P21728 whole entry, looked up): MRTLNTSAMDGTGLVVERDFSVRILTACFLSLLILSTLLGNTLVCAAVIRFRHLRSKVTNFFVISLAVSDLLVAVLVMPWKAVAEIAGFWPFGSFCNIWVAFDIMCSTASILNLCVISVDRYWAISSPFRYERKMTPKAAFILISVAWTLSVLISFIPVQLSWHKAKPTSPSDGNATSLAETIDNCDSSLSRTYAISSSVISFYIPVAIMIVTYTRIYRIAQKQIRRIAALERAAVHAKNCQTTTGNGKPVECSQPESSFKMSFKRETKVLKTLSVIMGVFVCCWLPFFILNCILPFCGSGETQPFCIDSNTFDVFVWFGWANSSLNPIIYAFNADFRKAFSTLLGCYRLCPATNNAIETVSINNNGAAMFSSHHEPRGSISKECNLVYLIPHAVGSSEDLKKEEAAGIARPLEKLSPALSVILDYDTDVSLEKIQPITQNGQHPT
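Agonism was scored from calcium flux recorded over 180 s (1 read/s) after pintool compound addition, following a 10-cycle baseline. Cells were inducible force-coupled HEK293 TREx D1, plated overnight at 30 C and loaded with no-wash calcium dye.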
D1 antag = antagonists of human D1 dopamine receptor | P21728 | HEK293 TREx D1 cells, calcium flux, dopamine EC80; active compounds read low | activity change, negative = inhibition, % at 10 µM | 360,000 tested, 3.2% active | AID 504652; in the data active = activity change below about -30%; also: % is scaled to controls: 0 for no effect and ±100 for the full control effect
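Inducible Hek293 Trex D1 cells (tetracycline, overnight, 30 C). Calcium dye 30–90 min RT. Antagonist mode: EC80 dopamine added after 180 s compound read.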
D1 potentiator = human D1 dopamine receptor positive modulation; 360,000 tested, 0.036% active; AID 504651; P21728; HEK293 TREx D1 cells, calcium flux, dopamine EC20 potentiation; potentiation, % at 10 µM; in the data active = potentiation above about 30%; also: 0% is about no effect
TRHR ag = agonists of human TRH receptor | P34981 | TRHR cells, calcium flux fluo-8, FDSS agonist mode | activation, % at 2 µM | 360,000 tested, 0.18% active; also: 0% is about no effect
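TRHR-expressing cells loaded with fluo-8 calcium dye; 23 nL library compound pin-transferred, kinetic FDSS fluorescence (Ex 480/Em 530) recorded about 180 s for agonist-induced calcium release, before a 10 nM TRH EC20 addition for potentiator mode.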
* marks the source's active call; other numbers are inactive results; . = no result shown. Rule as the data show it, unless noted: active = activation above about 30%; inactive = the rest.

SMILES | TRHR enhancer | D1 ag | D1 antag | D1 potentiator | TRHR ag
CCOc1ccc(NS(=O)(=O)c2c(C)nc3sccn3c2=O)cc1 | -6 | 7 | -34* | -10 | 1
CCCC12CN3CC(C)(CN(C1)C3c1ccc(CC)cc1)C2=O (configuration not stated) | 0 | 5 | 7 | 2 | 2
COc1cc(C)c(C)cc1S(=O)(=O)Nc1cccc(-c2ccc(N3CCOCC3)nn2)c1 | -23 | -2 | -69* | -3 | 0
Cc1ccc(C(=O)COC(=O)CCN2C(=O)C3C4CCC(C4)C3C2=O)cc1[N+](=O)[O-] (configuration not stated) | 0 | 21 | -42* | -5 | 0
Cc1nnc(N)nc1C | -3 | 2 | -38* | -1 | 1
CCc1ccccc1NC(=O)Cn1c(=O)n(CC(=O)NCCc2ccccc2)c(=O)c2ccccc21 | -4 | 1 | 1 | 0 | 0
NC(=O)c1ccc(NC(=O)COC(=O)CCCc2c[nH]c3ccccc23)cc1 | -3 | 2 | -30* | -1 | 1
CCC1CCCCN1C(=O)c1ccc2c(c1)N(Cc1cccc(Cl)c1)C(=O)c1ccccc1S2(=O)=O (configuration not stated) | -3 | 0 | 1 | -4 | 0
CC(=O)Nc1ccc(S(=O)(=O)NCCOc2ccc(Cl)cc2C)cc1 | 12 | 6 | -14 | 2 | 1
Cc1ccc(-c2cn3nc(-c4ccccc4)c(-c4ccccc4)nc3n2)cc1 | 3 | 43* | 0 | 5 | 4
COc1ccc(CCNC(=O)c2cccc(-n3cnc4cccnc43)c2C)cc1OC | 1 | 0 | -1 | -2 | -1
COc1ccc(S(N)(=O)=O)cc1C(=O)NCCCN1CCN(c2cccc(Cl)c2)CC1 | 0 | 2 | -51* | -7 | 0
CCOC(=O)N1CCN(C(=O)c2ccc3c(c2)ncn3C2CCCC2)CC1 | 34* | 1 | -12 | -5 | -1
O=C(Nc1ccc(F)c(Cl)c1)c1ccccc1 | 0 | 21 | -46* | -8 | -1
Cc1cccc(CSC(Nc2ccc(F)cc2)=C(C#N)C#N)c1 | -9 | 26 | -35* | -8 | 4
CCOC(=O)N1CCc2c(sc(NCc3cccc(F)c3)c2C(=O)Nc2ccc(OC)cc2OC)C1 | 0 | 0 | -6 | 2 | 0
N/C(=N\OC(=O)Cc1cccs1)c1ccccc1 | -2 | 1 | -38* | -8 | 0
S=C(NCCCN1CCOCC1)N1CCN(c2nc(-c3ccccc3)cs2)CC1 | -2 | 88* | -9 | -8 | -2
CC(C)OC(=O)CSc1ncnc2c1cnn2Cc1ccccc1 | 10 | 4 | -11 | -9 | -1
O=C(/C=C/c1cn(CC(O)CN2CCCCCC2)c2ccccc12)c1ccccc1 (configuration not stated) | -2 | 54* | -5 | -5 | 5
COc1ccc(Cc2nc(-c3ccc(-n4cccc4)cc3)no2)cc1OC | 1 | 32* | -39* | 5 | 0
O=C(O)CCCN1C(=O)/C(=C/c2ccc(-c3nc4ccccc4s3)o2)SC1=S | 17 | 53* | 56 | 11 | 2
COc1ccc(N2CCN(C(=S)Nc3cccc(C)c3)CC2)cc1 | -1 | 1 | -41* | -2 | -1
Cc1c(Cl)cccc1NC(=O)CCOc1ccccc1 | -3 | -1 | -20 | 3 | -2
Cc1ccc(Nc2nc(NCc3ccco3)c3ccccc3n2)cc1 | 4 | 47* | -66* | -17 | 2
SMILES | TRHR enhancer | D1 ag | D1 antag | D1 potentiator | TRHR ag
Cc1cccc(N2CCN(C(=S)Nc3ccc4nc(N5CCN(C)CC5)cc(C)c4c3)CC2C)c1 (configuration not stated) | -1 | 3 | -73* | -6 | 1
CC(=O)C1=C(c2ccccc2)N(C(C)=O)n2c(nnc2C2CCCCC2)S1 | 6 | 6 | . | -3 | 0
Cc1cccn2c(=O)c(/C=C(\C#N)S(=O)(=O)c3ccccc3)c(N3CCC(C(N)=O)CC3)nc12 | -8 | -1 | -6 | 7 | 0
C=CCNC(=O)c1onc(CSc2ccc(F)c(F)c2)c1C(=O)O | 4 | 31* | 136 | 1 | 0
O=C(Nc1ccnn1C1CCN(Cc2ccc(Cl)cc2)CC1)C1CCCC1 | -1 | 9 | -6 | -3 | 0
Brc1ccc(Nc2c3c(nc4nncn24)CCC3)cc1 | -1 | 2 | -4 | -1 | -1
Cn1c(-c2ccc(S(=O)(=O)N3CCCC3)cc2)csc1=Nc1ccc(Cl)c(Cl)c1 | -2 | -1 | -14 | 0 | -1
CCOc1ccc(NS(=O)(=O)c2ccc(C(=O)N3CCCCC3)cc2)cc1 | -4 | 50* | -15 | -9 | 7
Cc1ccc(C)c(NC(=O)C2CCN(S(=O)(=O)c3c(C)noc3/C=C/c3cccs3)CC2)c1 | -8 | 3 | -1 | 4 | 2
CCOc1cc(C)c(C(C)C)cc1S(=O)(=O)N1CC(C)OC(C)C1 (configuration not stated) | -2 | 2 | 3 | -1 | 0
CCn1c(SCC(=O)N/N=C/C=C\c2ccco2)nc2ccccc21 | -7 | 3 | -35* | -6 | 0
O=C(NCCN1CCOCC1)c1ccc(/C=C2\Sc3ccccc3N(Cc3ccccc3F)C2=O)cc1 | 2 | 8 | -12 | 0 | 0
CC(C)Oc1ccc(C(=O)OC(C)C(=O)NC2CCCCC2C)cc1 (configuration not stated) | 5 | 10 | -48* | -7 | -1
Cc1ccc(CNc2c(C)c(C)nc3nncn23)cc1 | 7 | 6 | -45* | 2 | 1
Cc1ccc(C)c(C(C)NC(=S)NC2CCCCC2)c1 (configuration not stated) | -5 | 17 | -2 | -2 | 1
COc1ccc(-n2c(/C=C/c3cccc4ccccc34)nc3ccccc3c2=O)cc1Cl | -5 | 0 | -23 | -2 | 0
Cc1ccc(C2C(C#N)=C(N)SC(N)=C2C#N)c(C)c1 | -4 | 51* | -22 | -4 | -1
CCOc1ccc(NC(=O)Cn2cnc3nc4c(cc3c2=O)CCCC4)cc1 | 0 | 0 | 12 | 1 | 0
O=c1[nH]c(Cc2ccc(F)cc2)nc2scc(-c3ccc(F)cc3)c12 | 2 | 5 | -8 | -5 | 0
Cc1nn(-c2ccc(Br)cc2)c(=O)c2ccccc12 | 4 | 7 | -5 | -12 | -1
COc1ccc(CCNC(=O)c2cc(-c3ccc(C)c(C)c3)nc3ccccc23)cc1OC | 1 | 0 | -6 | -3 | 1
O=C(CCn1cnc2onc(-c3ccc(F)cc3)c2c1=O)N1CCN(c2ccccc2F)CC1 | 2 | 4 | -2 | -2 | 0
